Data from PubChem BioAssay (NCI).
Compounds without any hit were thinned out: in the full panel of roughly 83,000, 20% have a hit.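 Results are percent growth after 48 hours of single-concentration exposure. 100 means growth as in untreated cells, lower positive values show inhibition; negative values down to -100 show cell death.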 Values without a mark were called inactive. Calls of active or inactive are those of the source. The calls were made as follows: active = growth percent below 10; inactive = the rest.

How the values were obtained:
Assay in all cases: NCI-60 one-dose screen, 48 h (100 = growth as untreated, 0 = no growth, -100 = all killed)
Details in all cases: 10 µM unless noted
NCI-H23 lung = system: NCI-H23 lung
NCI-H322M lung = system: NCI-H322M lung
HOP-62 NSCLC = system: HOP-62 NSCLC
NCI-H460 lung = system: NCI-H460 lung
HOP-92 NSCLC = system: HOP-92 NSCLC
NCI-H522 lung = system: NCI-H522 lung
A549/ATCC NSCLC = system: A549/ATCC NSCLC
786-0 renal = system: 786-0 renal
COLO 205 colon = system: COLO 205 colon
NCI-H226 lung = system: NCI-H226 lung

| SMILES | growth (NCI-H23 lung) | growth (NCI-H322M lung) | growth (HOP-62 NSCLC) | growth (NCI-H460 lung) | growth (HOP-92 NSCLC) | growth (NCI-H522 lung) | growth (A549/ATCC NSCLC) | growth (786-0 renal) | growth (COLO 205 colon) | growth (NCI-H226 lung) |
| --- | --- | --- | --- | --- | --- | --- | --- | --- | --- | --- |
| Cc1ccc2c(=O)cc(C(=O)Nc3sc4c(c3C(=O)NCc3cccnc3)CCCC4)oc2c1C | 101% | 103% | 104% | 109% | 97.3% | 100% | 98.4% | 108% | 110% | – |
| O=C(/C=C/C12c3ccccc3C(c3ccccc31)C1C(=O)NC(=O)C12)c1ccc(Br)cc1 (centres undefined) | 50% | 55.8% | 56.3% | 34.6% | 74.5% | 47.1% | 50.2% | 69.2% | 58.8% | – |
| O=C1Nc2ccccc2/C1=C\c1c[nH]c2ccc(Br)cc12 | 77.4% | 64.2% | 56.5% | 80.8% | 64.6% | 35.8% | 73.5% | 109% | 57.5% | – |
| c1ccc(CCNc2c3ccccc3nc3ccccc23)cc1 | 38.6% | 46.6% | 55.1% | 15.3% | -1.55% (active) | 39.8% | 32.7% | 38.1% | 21.2% | – |
| C/C(Cc1ccc(Cl)cc1)=C(\c1ccc(OCCCN(C)C)cc1)c1ccc(OC(=O)Cc2ccccc2)cc1 | 101% | 105% | 92.2% | 110% | 101% | 70.5% | 105% | 104% | 112% | – |
| COc1ccc(Cn2cc3c(c2-c2ccccc2)CCc2cnoc2-3)cc1 | 27.2% | 70.2% | 30.1% | 2.53% (active) | 52.2% | 12.1% | 20.5% | 19.4% | -30.1% (active) | – |
| Nc1nc(NC(=O)Nc2ccc(C(=O)O)cc2)nn1-c1ccc(S(N)(=O)=O)cc1 | 97.9% | 90.4% | – | 95.6% | 78.3% | 97.7% | 82.8% | 97.8% | 111% | 92.1% |
| COC(=O)CCC/C=C\C[C@H]1C=CC(=O)/C1=C/C[C@@H](O)C/C=C\CC(F)(F)F | -15.2% (active) | 46.9% | -12.4% (active) | -47.2% (active) | -18.8% (active) | -56.6% (active) | -3.51% (active) | -39.5% (active) | -36.2% (active) | – |
| COc1ccc(/C=C/C(=O)c2ccc(NC(=O)CSc3nc4c([nH]3)c(=O)n(C)c(=O)n4C)cc2)cc1OC | 93% | 81% | 89.5% | 94.6% | 73.2% | 96.8% | 87.7% | 82.3% | 117% | – |
| O=C(O)c1ccc(-c2ccc(/C=N/Nc3nc(Nc4ccccc4)nc(N4CCCCC4)n3)o2)cc1 | 62.2% | 55.1% | 85% | 52.8% | 35.1% | 43% | 63.5% | 61.5% | 83.2% | – |
| CCN(CC)CCN1C(=O)c2c(c(C)c3c(oc4ccc(O)cc43)c2C)C1=O | 47.3% | 33.2% | 80.7% | -45.6% (active) | 91.7% | 68.2% | 20.6% | -36.2% (active) | 83.2% | – |
| CCN1C(=O)N(CC)C2C1NN=c1s/c(=C3\C(=O)N(CC(C)C)c4ccccc43)c(=O)n12 (centres undefined) | 31.1% | 58.1% | 45.6% | 5.36% (active) | 66.3% | -2.72% (active) | 21.6% | 37.2% | 17.6% | – |
| COc1ccc(N2CCC(=S)NC2=S)cc1 | 99.2% | 105% | 108% | 107% | 104% | 87.4% | 99.8% | 103% | 108% | – |
| COc1ccc(/C=C/c2c(C(=O)/C=C/c3ccccc3)c(C)nc3ccccc23)cc1 | 20% | 28.4% | -13.9% (active) | -48.1% (active) | 66.2% | -24.5% (active) | 20.2% | 13.5% | 3.63% (active) | – |
| COC(=O)c1cc(Br)ccc1O | 110% | 105% | – | 109% | 86.6% | 94.8% | 99.9% | 96.7% | 112% | 101% |
| C=CC(=O)Nc1ccc(Nc2nccc(-c3ccc(N4CCCC4)c(C#N)c3)n2)cc1 | 62.1% | 41.2% | 19.2% | 0.189% (active) | 60.9% | 12.4% | 14.7% | -67.4% (active) | 7.29% (active) | – |
| CCCCCCCC/C=C\CCCCCCCCOc1ccc(CC(=O)NCC[N+]2(C)CCOCC2)cc1 | 78.9% | 88.1% | 30.7% | 54.9% | 66.5% | 69.5% | 88.7% | 67.7% | -14.8% (active) | – |
| O=C(Nc1ccccc1N1CCCC1=O)c1oc2ccc(F)cc2c1-c1cnn(-c2ccccc2)c1 | 61.9% [50 µM] | 63% [50 µM] | 55.1% [50 µM] | 28.1% [50 µM] | 29.1% [50 µM] | 12.7% [50 µM] | 37.5% [50 µM] | 21.3% [50 µM] | 47% [50 µM] | – |
| O=C1/C=C/[C@@H](O)[C@@H]2C[C@@H](O)C[C@H]2/C=C/CCC[C@H](CCO)O1 | 10.2% | 29.3% | 31% | 15.9% | -7.37% (active) | -12.4% (active) | 17.7% | -51.7% (active) | -66.9% (active) | – |
| COc1cc(/C=C/C(=O)c2ccc(-n3cc(CN4CCN(c5cc6c(cc5F)c(=O)c(C(=O)O)cn6C5CC5)CC4)nn3)cc2)ccc1O | 91.4% | 80.2% | 67.7% | 66.7% | 79.3% | 83.9% | 71.6% | 53.9% | 106% | – |
| C=Cc1cnc(Nc2ccc(OC)cc2)nc1NCCCNC(=O)C1CCC1 | 45.2% | 68.8% | 40.7% | 34.5% | 55.4% | 47.9% | 32.4% | 44.3% | 44.8% | – |
| Cn1cc(-c2csc(-c3c[nH]c4ccc(F)cc34)n2)c2ccnc(Cl)c21 | 64.2% | 80.6% | – | 36.7% | 71.5% | 79.4% | 64.3% | 57.6% | 52.2% | 62.1% |
| Nc1nc(N)c(N=Nc2ccccc2)c(-c2ccccc2)n1 | – | 70.1% | 46.9% | 48.7% | 38.8% | 49.2% | 63.8% | 60.7% | 65.8% | – |
| CC1C=CC(OC(=O)C(C)(O)CCC(O)(C(=O)OC2CC(O)C(C(C)C)CC2(C)O)C(C)C)(C(C)C)CC1 (centres undefined) | – | -89.9% [4.63 µM] (active) | -68.7% [4.63 µM] (active) | -69.3% [4.63 µM] (active) | -67.1% [4.63 µM] (active) | -76.7% [4.63 µM] (active) | -78.2% [4.63 µM] (active) | -88.5% [4.63 µM] (active) | -68.3% [4.63 µM] (active) | – |
| Cc1cccc[n+]1C1c2ccccc2-c2ccccc21 | – | 107% | 70.5% | 106% | 68.9% | 57.9% | 78.8% | 90.7% | 75.3% | – |
| CC1(C)C(N)=Nc2cc(OCCCN3Cc4ccccc4C3)c(OCC3CC3)cc21 | – | 82.3% | 93.2% | 79.8% | 63.7% | 59.6% | 77.2% | 64% | -57.2% (active) | 82.9% |
| COc1cc(-c2nc3cc(Cl)c(Cl)cc3[nH]2)ccc1OCC(=O)N=Nc1c(O)[nH]c2ccc(Cl)cc12 | – | 35.2% | -36.7% (active) | 5.88% (active) | -19.7% (active) | 4.94% (active) | 45.8% | 2.74% (active) | -63.3% (active) | 30.4% |
| CCN1CCN(CCNc2nccc(-c3c(-c4ccc(F)c(OC)c4)nc4sccn34)n2)S1(=O)=O | – | 83.4% | 87.7% | 56.1% | 54.4% | 63% | 73.3% | 102% | 62.3% | 109% |
